Screening results deposited in PubChem BioAssay by Broad Institute.
The list is not random: actives were taken first. Their share in the collection is about 2.2%.
Shn3 inh set2 – reduction of Shn3 3'UTR firefly luciferase signal, primary screen, Schnurri-3 inhibitor project, cell-based, Clone20 osteoblasts, set 2 | Clone20 osteoblast Shn3 3'UTR firefly luciferase, 24 h | inhibition, % at 12.5 µM | 0.52% of 360,000 active | AID 588674, 2011;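 active = mean inhibition of at least 75% with every replicate also reaching 75%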;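 note: 0% = median of neutral control wells and 100% = pilot-screen positive control compound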
LMP1 NFkB inh – EBV LMP1-driven NF-kappaB luciferase reporter inhibitors, primary screen, cell-based, luminescence, single point; LMP1-induced NF-kappaB luciferase reporter cells; inhibition, % at 12.5 µM; 0.69% of 350,000 active; AID 504558, 2011; in the data active = inhibition above about 41%;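 note: 0% = neutral control wells and 100% = reference inhibitor control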
PAX8 reporter – inhibitors of PAX8-driven TPO luciferase reporter, primary screen, RMG-I cells, single concentration | SteadyGlo, 24 h | inhibition, % at 12.6 µM | 1.2% of 360,000 active;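 active = mean replicate inhibition at least 60% with every replicate also reaching 60%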;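 note: luciferase light reporting Pax8 driven TPO promoter activity; plate controls were median of neutral control wells for no effect and mitoxantrone controls for full effect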
LGR2 antag – inhibitors of bursicon-induced LGR2 CRE-luciferase signal, primary screen, cell-based, HEK293, CRE-luciferase reporter, bursicon stimulation | Drosophila bursicon receptor LGR2 (rickets) | bursicon-stimulated, 4 h | inhibition, % at 9.99 µM | 0.35% of 380,000 active;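 active = drop in luminescence signal, shown as inhibition above about 50% in the replicate tests, limit read from the data, passing the limit was not always enough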;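 note: agonist challenge used bursicon conditioned medium at about half maximal strength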
EWS-Fli block – EWS/Fli-driven NR0B1 reporter inhibitors, primary screen, A673 cells, NR0B1 luciferase, luminescence, MLPCN library | inhibition, % at 12.6 µM | viability-normalised | 0.67% of 350,000 active;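 active = mean inhibition of at least 50% after viability correction, with every replicate also passing that limit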;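 note: firefly luciferase signal divided by Alamar Blue viability fluorescence both relative to DMSO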
TRPM1 prom inh – inhibitors of MITF-dependent TRPM1 promoter reporter, primary screen, cell-based, SK-MEL-5, single point, luciferase. SK-MEL-5 TRPM1 promoter luciferase, 24 h. inhibition, % at 12.5 µM. 0.83% of 330,000 active;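 active = mean inhibition across replicates of 60% or more, whatever share of single replicates reaches that level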
DNA binding – DNA binders by acridine orange displacement, dose response, counter-screen for EWS/Fli inhibitor project, biochemical, fluorescence polarization, cherry-pick. AID 720586, 2013. shares compounds with EWS-Fli block. AC35, µM (highest dose often 68 µM), without a hit: top-dose activity change, negative = DNA binding. salmon sperm DNA acridine orange fluorescence polarization. 2% of 640 active;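 active = fitted curve reaches a 35% signal fall AC35 below twice the sample's top valid tested dose, actives reach about 48 µM in these data; inactive = the rest, including activity in the rising direction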;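 note: lower polarization ratio signals compound binding to DNA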
An asterisk follows results filed as active; ? = inconclusive; / = no result shown; [ ] = remark or other dose.

SMILES	Shn3 inh set2	LMP1 NFkB inh	PAX8 reporter	LGR2 antag	EWS-Fli block	TRPM1 prom inh	DNA binding
Cc1ccc(C(=O)O/N=C(\N)c2ccccn2)cc1	43.6	78.9*	105.1*	101.3*	51.9*	67.4*	2.7%
COc1ccc(S(=O)(=O)Nc2ccc3c(c2)C(=O)N([C@H](C)CO)C[C@@H](C)[C@@H](CN(C)CC2CCCCC2)OCCCC[C@H](C)O3)cc1	/	/	16.8	2.8	55.8*	/	-11.6%
O=C1/C(=C\c2ccc(Cl)cc2)CCC1CNc1ccc(Cl)cc1 (configuration not stated)	51.0	-0.6	6.8	-48.4	12.6	22.2	/
c1ccc2c(c1)cnc1ccccc12	-4.9	2.0	-32.1	-5.7	-7.7	-20.2	/
COc1ccc(C(C)=O)cc1CC(=O)NC1CCCCCC1	10.1	-2.4	-25.4	13.8	-6.8	8.7	/
O=C(Nc1ccccc1)c1ccc(F)c(S(=O)(=O)N2CCOCC2)c1	1.7	1.0	-1.8	/	/	10.1	/
C[C@@H]1CN([C@H](C)CO)C(=O)c2cc(NC(=O)CCCCCC(=O)Nc3ccccc3N)ccc2O[C@H]1CN(C)S(=O)(=O)c1ccc(Cl)cc1	/	/	/	5.5	52.1*	/	-9.3%
CCC(=O)Nc1ccc2c(c1)C(=O)N(C)C[C@@H](OC)[C@H](C)CN(Cc1cncnc1)[C@@H](C)CO2	/	/	/	18.5	0.7	/	/
CNC[C@H](CC1CCCCC1)NC[C@H](CO)NCCc1cccc(C(F)(F)F)c1	0.5	-12.6	72.1*	?	60.7*	57.4	-8.5%
C[C@@H]1CN([C@@H](C)CO)C(=O)c2cc(NS(=O)(=O)c3ccc(F)cc3)ccc2O[C@@H]1CN(C)Cc1ccc(C(=O)Nc2ccccc2N)cc1	/	/	9.9	5.6	53.7*	/	-7.0%
C[C@@H]1CN([C@@H](C)CO)C(=O)c2cc(-c3cccc(C#N)c3)cnc2O[C@H]1CN(C)C(=O)C1CCC1	/	/	14.3	2.6	-3.8	/	/
COC(=O)C[C@@H]1CC[C@@H]2[C@H](COc3ccc(NC(=O)c4ccc(F)c(F)c4)cc3C(=O)N2C)O1	/	/	-4.4	7.1	71.5*	/	-2.1%
O=C(CCCN1C(=O)/C(=C/c2ccccc2Cl)SC1=S)NNC(=O)c1ccc(Cl)cc1	-17.7	20.8	24.7	6.4	73.5*	37.3	5.1%
O=C(N/N=C/c1ccc[nH]1)c1cc(-c2ccc(Cl)cc2)nc2ccccc12	21.2	-11.8	8.7	10.0	54.3*	15.9	-6.2%
CCN1[C@@H]2c3ccc(-c4ccc(F)cc4)c(=O)n3C[C@@H]2[C@@H](CO)[C@@H]1C(=O)NC1CCC1	/	/	/	-3.5	7.2	/	/
COc1ccc(C(C)=O)cc1CSc1nc2ccccc2c(=O)n1-c1ccccc1	39.8	-7.7	-13.0	-14.2	/	14.2	/
Cc1ccsc1/C=N/Nc1ccc(C(=O)O)cc1	5.6	22.4	77.6*	68.8*	70.8*	?	5.2%
CC(=O)OC[C@]12CC[C@H]3[C@@](C)(CC[C@H]4C(C)(C)CCC[C@]34C)[C@@H]1CC(C1=CC(=O)OC1O)O2 (some centres not stated)	98.1*	/	/	/	55.7*	/	/
Cc1nn(C)cc1NC(=O)C[C@@H]1CC[C@H]2[C@H](COc3ccc(NC(=O)C4CCC4)cc3C(=O)N2C)O1	/	/	1.2	-8.0	-6.4	/	/
COc1cccc(S(=O)(=O)N[C@@H]2CC[C@@H](CCNC(=O)Cc3ccncc3)O[C@@H]2CO)c1	/	/	-7.8	8.9	-2.1	/	/
COC(=O)c1ccccc1-c1c2ccc(=N)cc-2oc2cc(N)ccc12	-9.0	12.3	96.0*	12.5	85.5*	56.3	<0.03µM*
N#C[C@H]1[C@H](c2ccc(C#Cc3ccccc3F)cc2)[C@@H](CO)N1C(=O)C1CCCCC1	/	/	59.1	33.9	66.2*	/	-14.3%[60 µM]
Oc1ccc(C[C@H]2CNC(=S)N2CC2CCCN2C[C@H](Cc2ccc(O)cc2)N2C[C@H](Cc3ccc(O)cc3)N(CC3CCCCCC3)C2=S)cc1 (some centres not stated)	72.4	-26.7	99.4*	10.1	41.9	71.5*	/
CCN1CCN(c2ccc(S(=O)(=O)N3CCCCC3)cc2NC(=O)/C=C/c2cccc(OC)c2OC)CC1	-9.6	-7.3	12.9	-6.5	15.1	78.0*	/
COC(=O)C[C@H]1C=C[C@@H](NC(=O)Nc2ccc(C(F)(F)F)cc2)[C@H](CO)O1	/	/	-13.2	9.2	67.1*	/	-3.5%
SMILES	Shn3 inh set2	LMP1 NFkB inh	PAX8 reporter	LGR2 antag	EWS-Fli block	TRPM1 prom inh	DNA binding
COc1cc(CC(=O)NC2CCCc3ccccc32)cc(OC)c1OC (configuration not stated)	5.8	-6.4	-0.3	1.7	2.9	1.2	/
COc1ccc2c3c(n(C)c2c1)[C@@H](CO)N(Cc1cccc(Cl)c1)CC31CN(C(=O)C2CC2)C1	/	/	6.8	13.3	4.0	/	/
CS(=O)(=O)Nc1ccc2c(c1)[C@H]1C[C@H](CC(=O)NCc3ccccn3)O[C@H](CO)[C@H]1O2	/	/	3.1	-11.1	4.9	/	/
O=C1CCCC2=C1C(c1ccccn1)Nc1ccc(C(=O)c3ccccc3)cc1N2 (configuration not stated)	-2.9	-1.4	3.2	3.7	79.6*	10.4	-6.2%
C[C@H](NC(=O)C[C@H]1CC[C@@H](NC(=O)CN2CCOCC2)[C@@H](CO)O1)c1ccccc1	/	/	-9.6	3.7	5.4	/	/
O=C(C[C@@H]1C=C[C@H](NC(=O)Cc2cccnc2)[C@@H](CO)O1)Nc1ccccc1	/	/	-2.3	17.6	-0.3	/	/
COC(=O)C[C@@H]1CC[C@H]2[C@H](COc3ccc(NC(=O)Nc4cc(C)cc(C)c4)cc3C(=O)N2C)O1	/	/	5.7	9.1	64.3*	/	2.4%
CCCCNC(=O)O[C@@H]1C[C@H]2CCCC(=O)N3CC[C@@H](C1)[C@@H]23	-6.2	-7.3	-3.0	-3.7	-5.1	-3.4	/
OC[C@H]1[C@@H](c2ccc(C#CC3CCCC3)cc2)[C@@H]2CN(CCC(F)(F)F)CCCCN12	/	/	23.8	7.2	51.6*	/	-8.6%
CCCn1c(C)cc(C(=O)CN2C(=O)c3ccccc3S2(=O)=O)c1C	82.7*	82.2*	96.2*	56.4*	81.7*	/	-2.1%
C[C@@H]1CN([C@@H](C)CO)C(=O)c2cc(NC(=O)CCC(F)(F)F)ccc2O[C@@H](C)CCCCO[C@@H]1CN(C)CC1CCCCC1	/	/	-4.8	5.8	-1.5	/	/
COc1ccc(C2=Nn3c(nnc3-c3ccccc3OC)SC2)cc1OCC1CC1	15.8	15.1	77.5*	34.8	61.9*	52.0	-14.2%
COc1ccccc1C#Cc1ccc2c(c1)[C@@H]1[C@@H](CCN1S(=O)(=O)c1ccc(F)cc1)[C@@H](CO)N2	/	/	?	-15.3	/	/	/
CCCNC(=O)N1[C@H](C#N)[C@H](c2ccc(C#Cc3cccc(F)c3)cc2)[C@H]1CO	/	/	19.6	3.5	60.6*	/	-0.6%
